Reference: the supplement of paper PMC10849652
Targets with a hit are over-represented here; the source holds about 8,800 in all. About 0.5% of all pairs of compound and target were hits.

Columns and labels:
Assay in all cases: log2 fold change, soluble protein after heating vs DMSO (PISA); higher = thermal stabilisation; K562 lysate, 10 uM; active = over 0.2 and 3.5 SD of the protein, either way, in both replicates (recomputed)
nilotinib = compound: Cc1cn(-c2cc(NC(=O)c3ccc(C)c(Nc4nccc(-c5cccnc5)n4)c3)cc(C(F)(F)F)c2)cn1 [nilotinib]
In short: (§1)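 Log-two fold change in thermal stability relative to solvent controls is reported from duplicates. For each sample, crude K562 extract from dounce-homogenised pellets in PBS pH 7.4 with 1 mM MgCl2, at 1 mg/mL protein, was treated with 10 μM compound for 30 min. Aliquots heated for 3 min across 48°C-58°C were pooled, brought to 0.5% NP-40 at 4°C and cleared at 21,000xg for 90 min. The supernatant was quantified by TMTpro 16plex LC-MS/MS with channel sums equalised.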

[1] = compound: Cc1nc(Nc2n[nH]c3c2CN(C(=O)N[C@H](CN(C)C)c2ccccc2)C3(C)C)c2sccc2n1
In short: as §1

dasatinib = compound: Cc1nc(Nc2ncc(C(=O)Nc3c(C)cccc3Cl)s2)cc(N2CCN(CCO)CC2)n1 [dasatinib]
In short: as §1

[2] = compound: Cc1ncc(-c2ccnc(Nc3ccc(S(C)(=O)=O)cc3)n2)n1C(C)C
In short: as §1

[3] = compound: Cn1cc(-c2ccc3c(c2)CCN3C(=O)Cc2cccc(C(F)(F)F)c2)c2c(N)ncnc21
In short: as §1

quisinostat = compound: Cn1cc(CNCC2CCN(c3ncc(C(=O)NO)cn3)CC2)c2ccccc21 [quisinostat]
In short: as §1

tipifarnib = compound: Cn1cncc1[C@@](N)(c1ccc(Cl)cc1)c1ccc2c(c1)c(-c1cccc(Cl)c1)cc(=O)n2C [tipifarnib]
In short: as §1

[4] = compound: NC(=O)Nc1cc(-c2cccc(F)c2)sc1C(=O)N[C@H]1CCCNC1
In short: as §1

[5] = compound: NC(=O)c1cnc(N[C@@H]2CCCC[C@@H]2N)nc1Nc1cccc(-n2nccn2)c1
In short: as §1

[6] = compound: NC1(c2ccc(-c3nc4ccn5c(=O)[nH]nc5c4cc3-c3ccccc3)cc2)CCC1
In short: as §1

Measured: log2 fold change

POMP (UniProt Q9Y244)
Sequence of UniProt Q9Y244 (Q9Y244 whole entry, looked up): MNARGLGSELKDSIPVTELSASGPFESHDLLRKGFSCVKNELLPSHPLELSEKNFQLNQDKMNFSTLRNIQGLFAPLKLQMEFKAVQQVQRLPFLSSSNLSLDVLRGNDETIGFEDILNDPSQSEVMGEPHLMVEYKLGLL
inactive: nilotinib 0.021 | [1] 0.057 | dasatinib 0.048 | [3] 0 | quisinostat -0.054 | tipifarnib -0.046 | [4] -0.007 | [5] 0.039 | [6] -0.002
active: [2] 0.301

PCBP2 (UniProt H3BRU6)
inactive: nilotinib 0.066 | [1] 0.04 | dasatinib 0.079 | [2] 0.027 | [3] -0.082 | quisinostat -0.119 | tipifarnib -0.095 | [4] 0.042 | [5] -0.023 | [6] 0.084

PRKACA (UniProt P17612)
inactive: nilotinib -0.055 | dasatinib 0.07 | [2] 0.068 | [3] 0.049 | quisinostat 0.097 | tipifarnib -0.083 | [5] 0.273 | [6] -0.038
active: [1] 0.638 | [4] 0.637

PTK2B (UniProt Q14289)
Sequence of UniProt Q14289 (Q14289 whole entry, looked up): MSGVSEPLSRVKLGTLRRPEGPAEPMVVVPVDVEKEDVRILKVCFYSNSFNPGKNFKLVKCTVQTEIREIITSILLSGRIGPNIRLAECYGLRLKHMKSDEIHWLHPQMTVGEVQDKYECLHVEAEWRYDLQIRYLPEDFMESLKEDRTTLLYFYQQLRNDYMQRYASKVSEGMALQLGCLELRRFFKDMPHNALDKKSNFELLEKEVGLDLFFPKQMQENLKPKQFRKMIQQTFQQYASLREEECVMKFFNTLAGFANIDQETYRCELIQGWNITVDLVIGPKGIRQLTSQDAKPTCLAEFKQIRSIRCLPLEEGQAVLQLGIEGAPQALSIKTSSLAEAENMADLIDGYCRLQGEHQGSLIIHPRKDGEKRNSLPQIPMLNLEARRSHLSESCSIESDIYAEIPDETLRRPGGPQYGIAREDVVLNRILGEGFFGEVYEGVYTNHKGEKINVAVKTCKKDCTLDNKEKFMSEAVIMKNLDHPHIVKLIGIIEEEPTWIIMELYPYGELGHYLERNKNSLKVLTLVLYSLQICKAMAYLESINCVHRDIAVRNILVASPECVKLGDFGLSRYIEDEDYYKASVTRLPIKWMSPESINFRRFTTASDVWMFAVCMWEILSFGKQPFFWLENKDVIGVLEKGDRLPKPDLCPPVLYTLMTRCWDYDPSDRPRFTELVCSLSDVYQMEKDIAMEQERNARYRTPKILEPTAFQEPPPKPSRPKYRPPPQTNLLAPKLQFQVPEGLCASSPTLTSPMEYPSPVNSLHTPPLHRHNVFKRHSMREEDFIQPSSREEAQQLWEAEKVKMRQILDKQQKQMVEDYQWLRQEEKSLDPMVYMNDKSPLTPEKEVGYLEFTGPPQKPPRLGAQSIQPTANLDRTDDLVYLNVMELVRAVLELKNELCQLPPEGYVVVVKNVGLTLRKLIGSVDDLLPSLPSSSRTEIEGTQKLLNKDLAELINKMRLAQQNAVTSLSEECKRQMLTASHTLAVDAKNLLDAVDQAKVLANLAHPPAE
active: [4] 0.377
inactive: nilotinib 0.011 | [1] 0.109 | dasatinib 0.041 | [2] 0.026 | [3] 0.059 | quisinostat -0.122 | tipifarnib -0.067 | [5] 0.072 | [6] -0.04

PHGDH (UniProt O43175)
inactive: nilotinib 0.013 | [1] -0.025 | dasatinib -0.077 | [2] 0.005 | [3] 0.021 | quisinostat -0.032 | tipifarnib 0.018 | [4] -0.032 | [5] 0.006 | [6] 0.054

PHKG1 isoform 2 (UniProt Q16816)
inactive: nilotinib -0.049 | dasatinib -0.124 | [2] -0.204 | [3] -0.021 | quisinostat -0.151 | tipifarnib -0.007 | [5] 0.043 | [6] -0.181
active: [1] 1.01 | [4] 1.31

PRMT8 (UniProt Q9NR22)
Sequence of UniProt Q9NR22 (Q9NR22 whole entry, looked up): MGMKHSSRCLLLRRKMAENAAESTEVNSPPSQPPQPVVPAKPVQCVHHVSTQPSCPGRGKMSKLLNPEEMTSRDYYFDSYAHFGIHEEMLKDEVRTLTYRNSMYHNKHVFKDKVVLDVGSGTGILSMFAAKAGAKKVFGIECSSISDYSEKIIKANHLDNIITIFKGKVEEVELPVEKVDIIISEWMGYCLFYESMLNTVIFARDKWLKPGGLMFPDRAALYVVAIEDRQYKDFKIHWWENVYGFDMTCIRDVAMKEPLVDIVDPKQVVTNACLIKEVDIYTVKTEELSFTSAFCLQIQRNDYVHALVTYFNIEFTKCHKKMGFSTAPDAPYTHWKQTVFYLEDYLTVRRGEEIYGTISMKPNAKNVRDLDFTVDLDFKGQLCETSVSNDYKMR
inactive: nilotinib 0.007 | [1] -0.021 | dasatinib -0.039 | [2] -0.01 | [3] -0.023 | quisinostat -0.057 | tipifarnib 0.036 | [4] 0.034 | [5] -0.023 | [6] -0.056

PWP1 (UniProt Q13610)
inactive: nilotinib -0.016 | [1] 0.009 | dasatinib 0.065 | [2] 0.005 | [3] 0.048 | quisinostat 0.068 | tipifarnib 0.017 | [4] -0.005 | [5] -0.003 | [6] 0.036

PLEKHF1 (UniProt Q96S99)
Sequence of UniProt Q96S99 (Q96S99 whole entry, looked up): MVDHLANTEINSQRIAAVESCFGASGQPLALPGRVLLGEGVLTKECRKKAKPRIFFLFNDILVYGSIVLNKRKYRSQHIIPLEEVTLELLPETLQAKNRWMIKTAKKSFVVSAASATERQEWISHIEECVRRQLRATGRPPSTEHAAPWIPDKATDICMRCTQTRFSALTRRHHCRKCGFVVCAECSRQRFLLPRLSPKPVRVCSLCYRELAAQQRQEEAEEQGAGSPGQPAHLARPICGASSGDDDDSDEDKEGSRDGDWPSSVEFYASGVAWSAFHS
inactive: nilotinib -0.03 | [1] -0.028 | dasatinib -0.016 | [2] 0.012 | [3] -0.027 | quisinostat -0.009 | tipifarnib -0.012 | [4] 0.021 | [5] -0.002 | [6] -0.023

PI4KA (UniProt P42356)
inactive: nilotinib -0.025 | [1] 0.055 | dasatinib -0.098 | [2] 0.015 | [3] 0.043 | quisinostat -0.076 | tipifarnib -0.031 | [4] 0.041 | [5] 0.003 | [6] 0.019

PRPF6 (UniProt O94906)
inactive: nilotinib -0.001 | [1] 0.021 | dasatinib -0.036 | [2] -0.005 | [3] 0.026 | quisinostat -0.067 | tipifarnib 0.008 | [4] 0.044 | [5] 0.022 | [6] -0.019

PI4K2A (UniProt Q9BTU6)
Sequence of UniProt Q9BTU6 (Q9BTU6 whole entry, looked up): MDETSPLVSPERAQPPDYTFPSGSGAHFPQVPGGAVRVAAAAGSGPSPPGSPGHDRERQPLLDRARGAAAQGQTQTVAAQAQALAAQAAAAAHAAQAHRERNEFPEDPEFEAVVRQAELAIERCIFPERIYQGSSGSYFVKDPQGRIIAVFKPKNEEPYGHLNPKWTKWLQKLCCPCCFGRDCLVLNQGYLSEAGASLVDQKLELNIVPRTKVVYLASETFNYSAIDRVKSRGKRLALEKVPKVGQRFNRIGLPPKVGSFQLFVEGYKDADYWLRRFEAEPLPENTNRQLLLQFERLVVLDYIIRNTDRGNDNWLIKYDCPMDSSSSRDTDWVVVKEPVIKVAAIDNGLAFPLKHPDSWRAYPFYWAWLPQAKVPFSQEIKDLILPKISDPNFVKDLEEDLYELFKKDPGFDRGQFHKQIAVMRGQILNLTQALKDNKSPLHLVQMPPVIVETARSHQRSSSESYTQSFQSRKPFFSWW
inactive: nilotinib 0.009 | [1] 0.03 | dasatinib -0.036 | [3] -0.024 | quisinostat 0.01 | tipifarnib -0.064 | [4] 0.071 | [6] -0.004
active: [2] 0.207 | [5] 0.49

PFKFB3 isoform 4 (UniProt Q16875)
Sequence of UniProt Q16875 (Q16875 whole entry, looked up): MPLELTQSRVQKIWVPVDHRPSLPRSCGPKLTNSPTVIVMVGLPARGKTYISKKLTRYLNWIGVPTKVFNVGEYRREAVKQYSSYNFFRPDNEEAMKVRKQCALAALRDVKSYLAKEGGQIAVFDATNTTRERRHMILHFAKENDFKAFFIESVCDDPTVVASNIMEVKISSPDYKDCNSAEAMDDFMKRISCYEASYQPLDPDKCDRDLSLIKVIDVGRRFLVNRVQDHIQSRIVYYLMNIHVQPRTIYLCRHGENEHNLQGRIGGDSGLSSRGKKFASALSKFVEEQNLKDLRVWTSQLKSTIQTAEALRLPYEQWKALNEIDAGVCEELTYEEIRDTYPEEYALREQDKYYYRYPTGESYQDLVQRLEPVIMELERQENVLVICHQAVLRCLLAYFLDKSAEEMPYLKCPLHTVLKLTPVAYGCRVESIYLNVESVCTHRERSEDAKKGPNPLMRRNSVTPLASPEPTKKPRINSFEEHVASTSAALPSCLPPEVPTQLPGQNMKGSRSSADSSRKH
inactive: nilotinib 0.018 | [1] -0.023 | dasatinib -0.088 | [2] -0.021 | [3] 0.075 | quisinostat -0.012 | tipifarnib 0.01 | [4] -0.025 | [5] -0.192 | [6] -0.001

PDCD6IP isoform 2 (UniProt Q8WUM4)
inactive: nilotinib -0.018 | [1] 0.007 | dasatinib -0.042 | [2] 0.004 | [3] 0.022 | quisinostat 0.002 | tipifarnib 0.016 | [4] -0.001 | [5] 0.018 | [6] 0.002

PSTPIP2 (UniProt Q9H939)
Sequence of UniProt Q9H939 (Q9H939 whole entry, looked up): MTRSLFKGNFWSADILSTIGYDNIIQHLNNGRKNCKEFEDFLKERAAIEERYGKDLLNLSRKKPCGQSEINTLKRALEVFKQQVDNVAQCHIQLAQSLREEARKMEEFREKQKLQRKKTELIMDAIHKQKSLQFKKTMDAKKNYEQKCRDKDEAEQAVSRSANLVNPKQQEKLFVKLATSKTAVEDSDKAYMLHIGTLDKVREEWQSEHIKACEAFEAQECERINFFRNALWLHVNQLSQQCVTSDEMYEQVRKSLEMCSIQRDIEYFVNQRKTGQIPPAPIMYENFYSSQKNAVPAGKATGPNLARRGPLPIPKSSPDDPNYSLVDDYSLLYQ
inactive: nilotinib 0.029 | [1] 0.016 | dasatinib -0.056 | [2] 0.028 | [3] 0.023 | quisinostat -0.037 | tipifarnib -0.008 | [4] 0.008 | [5] -0.007 | [6] 0.007

PEX2 (UniProt P28328)
Sequence of UniProt P28328 (P28328 whole entry, looked up): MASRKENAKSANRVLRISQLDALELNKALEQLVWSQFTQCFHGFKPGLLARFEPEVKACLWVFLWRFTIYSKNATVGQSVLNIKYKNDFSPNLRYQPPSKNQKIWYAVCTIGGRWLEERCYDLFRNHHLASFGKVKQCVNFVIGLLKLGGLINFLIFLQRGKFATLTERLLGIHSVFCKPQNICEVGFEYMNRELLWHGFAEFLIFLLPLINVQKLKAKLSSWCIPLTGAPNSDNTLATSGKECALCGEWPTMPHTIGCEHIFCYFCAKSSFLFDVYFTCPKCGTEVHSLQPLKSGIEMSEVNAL
inactive: nilotinib 0.059 | [1] -0.158 | dasatinib -0.078 | [2] -0.041 | [3] 0.039 | quisinostat 0.054 | tipifarnib 0.048 | [4] 0.143 | [5] 0.116 | [6] -0.106

PHKA2 (UniProt P46019)
inactive: nilotinib 0.005 | [1] 0.163 | dasatinib -0.05 | [2] 0.019 | [3] -0.028 | quisinostat -0.148 | tipifarnib 0.015 | [5] 0.001 | [6] -0.037
active: [4] 0.302

PICALM (UniProt Q13492)
inactive: nilotinib -0.012 | [1] -0.01 | dasatinib -0.036 | [2] -0.009 | [3] 0.001 | quisinostat -0.003 | tipifarnib -0.042 | [4] -0.018 | [5] 0.012 | [6] 0.007

PLEKHA5 isoform 6 (UniProt Q9HAU0)
inactive: nilotinib -0.052 | [1] 0.032 | dasatinib 0.006 | [2] -0.005 | [3] 0.021 | quisinostat -0.011 | tipifarnib 0.009 | [4] 0.011 | [5] -0.008 | [6] -0.003

PTMA (UniProt P06454)
Sequence of UniProt P06454 (P06454 whole entry, looked up): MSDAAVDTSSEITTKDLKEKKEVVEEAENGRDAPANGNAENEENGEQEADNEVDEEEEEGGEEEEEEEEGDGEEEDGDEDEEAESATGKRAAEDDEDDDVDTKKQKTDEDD
inactive: nilotinib 0.008 | [1] -0.046 | dasatinib 0.056 | [2] 0.019 | [3] -0.025 | quisinostat 0.047 | tipifarnib 0.045 | [4] 0.017 | [5] 0.032 | [6] -0.006

PGPEP1 (UniProt Q9NXJ5)
Sequence of UniProt Q9NXJ5 (Q9NXJ5 whole entry, looked up): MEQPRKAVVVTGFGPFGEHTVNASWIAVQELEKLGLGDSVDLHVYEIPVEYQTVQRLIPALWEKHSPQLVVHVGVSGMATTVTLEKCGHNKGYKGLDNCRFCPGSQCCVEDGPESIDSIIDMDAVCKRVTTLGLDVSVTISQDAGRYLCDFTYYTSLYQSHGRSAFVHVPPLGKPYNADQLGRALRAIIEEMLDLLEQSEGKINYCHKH
inactive: nilotinib 0.018 | [1] 0.019 | dasatinib -0.067 | [2] 0.07 | [3] 0.011 | quisinostat 0.041 | tipifarnib -0.006 | [4] -0.033 | [5] -0.03 | [6] 0.033

PTPN6 isoform 4 (UniProt P29350)
Sequence of UniProt P29350 (P29350 whole entry, looked up): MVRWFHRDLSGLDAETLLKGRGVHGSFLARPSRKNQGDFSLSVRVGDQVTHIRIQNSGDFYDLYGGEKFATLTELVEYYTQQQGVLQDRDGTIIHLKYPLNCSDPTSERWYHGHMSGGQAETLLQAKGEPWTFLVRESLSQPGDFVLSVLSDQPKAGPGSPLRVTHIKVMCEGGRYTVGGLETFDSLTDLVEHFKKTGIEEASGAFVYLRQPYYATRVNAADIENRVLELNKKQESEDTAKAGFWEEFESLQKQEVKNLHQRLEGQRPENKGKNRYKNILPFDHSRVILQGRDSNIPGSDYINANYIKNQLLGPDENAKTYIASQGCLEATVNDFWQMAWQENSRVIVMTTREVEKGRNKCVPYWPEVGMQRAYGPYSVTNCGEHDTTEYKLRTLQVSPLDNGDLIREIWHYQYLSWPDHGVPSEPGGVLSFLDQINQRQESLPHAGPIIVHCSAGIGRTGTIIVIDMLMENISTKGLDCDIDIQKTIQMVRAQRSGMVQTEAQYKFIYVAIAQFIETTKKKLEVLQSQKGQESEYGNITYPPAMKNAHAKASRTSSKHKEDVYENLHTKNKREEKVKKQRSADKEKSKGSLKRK
inactive: nilotinib -0.002 | [1] -0.028 | dasatinib 0.028 | [2] -0.043 | [3] 0.071 | quisinostat 0.01 | tipifarnib 0.055 | [4] -0.03 | [5] -0.128 | [6] 0.062

PRIM2 (UniProt P49643)
Sequence of UniProt P49643 (P49643 whole entry, looked up): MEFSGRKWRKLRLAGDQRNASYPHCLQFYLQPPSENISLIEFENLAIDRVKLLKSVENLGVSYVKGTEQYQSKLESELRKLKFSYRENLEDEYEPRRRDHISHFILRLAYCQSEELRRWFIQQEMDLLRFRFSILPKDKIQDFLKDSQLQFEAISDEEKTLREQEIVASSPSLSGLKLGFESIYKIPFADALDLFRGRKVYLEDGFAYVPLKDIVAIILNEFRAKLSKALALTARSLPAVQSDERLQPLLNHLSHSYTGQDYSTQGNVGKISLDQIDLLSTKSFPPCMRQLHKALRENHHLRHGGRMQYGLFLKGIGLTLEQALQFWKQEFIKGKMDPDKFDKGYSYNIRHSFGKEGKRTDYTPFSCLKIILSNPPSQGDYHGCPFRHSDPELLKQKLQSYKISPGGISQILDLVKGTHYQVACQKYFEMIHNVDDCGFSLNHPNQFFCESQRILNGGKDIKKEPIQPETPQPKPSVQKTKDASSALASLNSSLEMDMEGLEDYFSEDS
inactive: nilotinib 0.052 | [1] 0.007 | dasatinib -0.038 | [2] -0.012 | [3] 0.02 | quisinostat -0.027 | tipifarnib -0.037 | [4] 0.018 | [5] -0.001 | [6] -0.021

POC5 (UniProt Q8NA72)
inactive: nilotinib 0.01 | [1] 0.058 | dasatinib -0.159 | [2] 0.09 | [3] -0.081 | quisinostat 0.007 | tipifarnib 0.005 | [4] -0.005 | [5] -0.128 | [6] 0.034

PCIF1 (UniProt Q9H4Z3)
active: [3] -0.439
inactive: nilotinib 0.018 | [1] -0.089 | dasatinib 0.118 | [2] 0.011 | quisinostat 0.019 | tipifarnib 0.015 | [4] -0.016 | [5] -0.006 | [6] 0.022

PFKP (UniProt Q01813)
inactive: nilotinib 0.026 | [1] -0.014 | dasatinib 0.012 | [2] 0.003 | [3] 0.009 | quisinostat 0.024 | tipifarnib 0.016 | [4] 0 | [5] -0.008 | [6] -0.004

PICALM (UniProt H0YEH1)
inactive: nilotinib -0.023 | [1] -0.012 | dasatinib -0.039 | [2] -0.007 | [3] -0.005 | quisinostat -0.095 | tipifarnib 0.019 | [4] 0.166 | [5] -0.021 | [6] -0.042
